Experimental findings from PubChem BioAssay AID1159583 (ICCB-Longwood Screening Facility, Harvard Medical School, 2016) are described below.

“And” between values parts separate entries of the source, which are not always exact repeats. Equal values may be shown once. Out of some 300,000 compounds screened, about 310 (0.1%) were called active. Rule as the data show it: active = fluorescence inhibition mostly above about 23% (no sharp cut-off); inactive = mostly below about 17%. This excerpt belongs to a sample that is enriched for actives.

A short description of this assay: hypoxia reporter signal reduction in M. tuberculosis – fluorescence, absorbance growth readout, primary screen (AID 1159583). The note with it: M. tuberculosis hypoxia-regulated fluorescent reporter, stronger effect = higher value, concentration not given here; growth inhibition: measured here: M. tuberculosis growth (absorbance).
For `CC(=NNC(=O)c1c(C)nc2ccccn12)c1ccc(C(C)(C)C)cc1`, the fluorescence inhibition was -2.47% (inactive) and the growth inhibition worked out at 18.1%.
The corresponding values for `CC(C)c1ccc(NC(=O)NC2CCCCC2)cc1` are 20.8% (active) and 53%.
Turning to `CCN1C(=O)C2C(c3ccc(-c4cccc(Cl)c4)cc3)N[C@@](C)(C(=O)OC)C2C1=O` (stereo not given in full), the fluorescence inhibition is 8.93% (inactive) and the growth inhibition is 17.5%.
The like results for `COc1ccc(C=NNc2nc3ccccc3[nH]2)c(OC)c1OC` were, in that order, 1.22% (inactive) and -0.982%.
In the case of `C#CCOCCOCCOCCNc1nc(N2CCN(C(=O)C(CCC(=O)O)n3cc(C(N)Cc4ccc(O)cc4)nn3)CC2)nc(N2CCN(C(=O)C(C(C)CC)n3cc(C(N)CO)nn3)CC2)n1` (stereo not given), the fluorescence inhibition was 8.78% (inactive) and the growth inhibition was found to be 6.78%.
The corresponding values for `O=C(NN=CC1CC2CCC1C2)C1CC1` (stereo not given) are -1.06% (inactive) and -3.88%.
Turning to `CCOC(=O)C1C2COc3cc(OC)ccc3C2N2C(=O)N(c3ccc(Cl)cc3)C(=O)[C@]12C` (stereo not given in full), the fluorescence inhibition is -4.96% (inactive) and 1.79% (inactive); the growth inhibition is 2.67% and 0.308%.
As for `CCCCCC=CC1=CC(=O)CC(c2ccc(Cl)cc2)C1` (stereo not given), the fluorescence inhibition was -0.281% (inactive) and the growth inhibition was 11.6%.
The corresponding values for `C/C(C=NNC(=O)c1ccncc1)=C\c1ccccc1` are 16.5% (inactive) and 7.43%.
The like results for `CC(=NNC(=O)C(=O)Nc1ccc(C)c(Cl)c1)c1ccncc1` were, in that order, 9.7% (inactive) and 2.87%.
The corresponding values for `COc1ccc(OC)c(C=NNC(=O)c2[nH]ncc2Br)c1` are 17.8% (inactive) and 3.99%.
Take `O=C(NN=Cc1cccc2nccnc12)c1ccncc1`: the fluorescence inhibition came to 93.3%.
`O=C1N=C(N2CCOCC2)S/C1=C\C=C/c1ccccc1`: the fluorescence inhibition was 16.7% (inactive) and the growth inhibition worked out at 6.03%.
The corresponding values for `COc1ccc(C2CC=C(C(=O)O)C(c3ccccc3F)N2S(=O)(=O)c2ccc(C)cc2)cc1OC` (stereo not given) are 19.4% (inactive) and 4.47%.
Turning to `Nc1cnnc(NN=Cc2ccccc2)c1Cl`, the fluorescence inhibition is 7.6% (inactive) and the growth inhibition came to 4.96%.
On to `C=CCc1cccc(C=Nc2nc3ccccc3n2CC)c1O`, for which the fluorescence inhibition is 7.78% (inactive) and the growth inhibition was 3.33%.
The like results for `O=C(NN=Cc1c[nH]c2ccccc12)c1cc2ccccc2o1` were, in that order, 0.899% (inactive) and 8.76%.
For `N#CC(=NNc1cccc(F)c1)C(=O)C1CC1`, the fluorescence inhibition was 0.893% (inactive) and the growth inhibition was -0.741%.
Consider `COc1cc(C=NNC(=O)Cc2c[nH]c3ccccc23)cc(OC)c1OC`, for which the fluorescence inhibition was 1.09% (inactive) and the growth inhibition was 3.89%.
In the case of `COc1cccc(CNC(=O)COC(=O)CN2C(=O)NC3(CCCCC3C)C2=O)c1` (stereo not given), the fluorescence inhibition was -6.03% (inactive) and the growth inhibition came out at 2.37%.
The like results for `CC(C)C(=NNC(=O)Nc1ccccc1)c1ccccc1` were, in that order, 3.82% (inactive) and 6.86%.
With `CCOc1c2ccc(C(=O)NC(C)C3CCCCC3)cc2nn1CCOC` (stereo not given), the fluorescence inhibition was 1.7% (inactive) and the growth inhibition is 7.24%.
The like results for `CCC(C)CCN1C(Nc2ccccc2)=NCC1CC(C)C` (stereo not given) were, in that order, 2.94% (inactive) and 9.85%.
The corresponding values for `CCN1C(=O)C(CC(=O)Nc2ccccc2)SC1=Nc1ccccn1` (stereo not given) are 0.176% (inactive) and 4.92%.
For `CC(C)c1ccc(C=NNC(=O)c2cc(-c3cccc([N+](=O)[O-])c3)n[nH]2)cc1`, the fluorescence inhibition was 16.3% (inactive) and the growth inhibition is 1.5%.
Turning to `CCN(CC)c1ccc(C=NNS(=O)(=O)c2cccc([N+](=O)[O-])c2)cc1`, the fluorescence inhibition was -5.38% (inactive) and the growth inhibition is 0.14%.
The like results for `CCn1c(SCC(=O)NN=C(C)c2ccco2)nnc1-c1ccccc1` were, in that order, -6.87% (inactive) and -5.95%.
The corresponding values for `CC1(C)CC(=O)CC(=NNC(=O)C2CC2c2ccccc2)C1` (stereo not given) are -1.34% (inactive) and 15.1%.
The like results for `COCCCNC(=S)NN=Cc1ccc(N(C)C)cc1` were, in that order, 11.6% (inactive) and 2.41%.
For the compound `Cc1cc(C=NNC(N)=S)c(C)n1-c1ccc(Cl)cc1`, the fluorescence inhibition was 79.4%.
As for `Cc1cc(C=NO)c(C)n1-c1ccccc1`, the fluorescence inhibition is 10.5% (inactive) and the growth inhibition amounted to 1.78%.
`CCOC(=O)C1=C(C)CC(=NNC(=O)c2ccccc2O)CC1`: the fluorescence inhibition is 19.7% (inactive) and the growth inhibition stood at 25.6%.
The like results for `CC#CCN1c2ccccc2[C@]23CC(C(=O)OC)N(C(C)=O)C2=NC(C(=O)OC)=C(C(=O)OC)C13` (stereo not given in full) were, in that order, 21.5% (inactive) and 5.39%.
The corresponding values for `CC(=NNC(=S)NC1CCCCC1)c1ccc(OC(F)F)cc1OC(F)F` are 2.47% (inactive) and 1.1%.
The like results for `Cc1ccc(C2C3C(=O)N(C)C(=O)C3[C@]3(C)C(=O)N(CC4CC4)CC(=O)N23)o1` (stereo not given in full) were, in that order, 3.26% (inactive) and -2.47%.
Regarding `O=C(NN=Cc1cccc([N+](=O)[O-])c1)c1ccc(CN2CCOCC2)cc1`, the fluorescence inhibition is 4.86% (inactive) and the growth inhibition was determined as 16.6%.
With `CC(=O)Nc1ccc(S(=O)(=O)NN=Cc2ccc(C)o2)cc1`, the fluorescence inhibition is 7% (inactive) and the growth inhibition stood at -2.42%.
The corresponding values for `CCCCN=C1NC(=Cc2ccco2)C(=O)N1c1ccccc1` are 8.24% (inactive) and 10.9%.
For `Cc1ccc(NCC(=O)NN=Cc2ccc([N+](=O)[O-])o2)cc1`, the fluorescence inhibition is -3.3% (inactive) and the growth inhibition is 3.65%.
The like results for `Cn1cc([N+](=O)[O-])c(C(=O)NN=Cc2ccc([N+](=O)[O-])cc2)n1` were, in that order, -5.59% (inactive) and 5.33%.
The corresponding values for `O=C(CN1CCN(Cc2ccc(Cl)cc2)CC1)NN=Cc1cccs1` are 6.55% (inactive) and -3.12%.
The like results for `COc1cccc(CNC(=O)CN2C(=O)NC(Cc3ccccc3)(c3ccccc3)C2=O)c1` (stereo not given) were, in that order, 26.4% (active) and 52.7%.
For the compound `COC(=O)c1ccc(C=NNC(=O)c2ccc3nc[nH]c3c2)cc1`, the fluorescence inhibition was 3.23% (inactive) and the growth inhibition was -1.77%.
Turning to `CN1CCSC1=CC=C1C(=O)N(C)C(=S)N1C`, the fluorescence inhibition was 41.3% (active) and the growth inhibition was determined as 10.5%.
The like results for `CCCCNC(=O)CN1C(=O)NC(Cc2ccccc2)(Cc2ccccc2)C1=O` were, in that order, 3.73% (inactive) and 16.6%.
The like results for `COC(=O)[C@]1(Cc2ccccc2)NC(c2ccc(-c3cccc(Cl)c3)c(OC)c2)C2C(=O)N(C)C(=O)C21` (stereo not given in full) were, in that order, 1.8% (inactive) and 8.95%.
On to `COC(=O)CSc1nc2ccccc2c(=O)n1Cc1ccccc1`, for which the fluorescence inhibition was 5.85% (inactive) and the growth inhibition came out at 20.4%.
On to `CCOc1cccc(C=NN2C(C)CCCC2C)c1O` (stereo not given), for which the fluorescence inhibition is -2.33% (inactive) and the growth inhibition was -0.595%.
Take `COc1ccc(C2OCC3OC(O)C(NC(C)=O)C(O)C3O2)cc1` (stereo not given): the fluorescence inhibition is 4.65% (inactive) and the growth inhibition worked out at 11.9%.
The like results for `O=C(NN=Cc1ccc2nccnc2c1)c1ccc(Br)cc1` were, in that order, -2.27% (inactive) and -1.22%.
The corresponding values for `O=C(NN=Cc1c[nH]c2ccccc12)c1[nH]c2ccc(Br)cc2c1-c1ccccc1` are 4.24% (inactive) and -6.01%.
